# According to PubChem BioAssay AID624417 (National Center for Advancing Translational Sciences (NCATS), 2012):
# Among all 410,000 compounds or so, about 6,400 (1.6%) were called active. Inconclusive results (about 20%) are left out. Calls follow the shape of the dose curve; as a rule, active = well fitted inhibition curve with a large enough effect; inconclusive = small, poorly fitted or top-dose-only effect; inactive = no such curve, though single readings can be large or run the other way. Many of the other results were omitted from the sample, so actives are more common in it than they were.
# Target: Glucagon-like peptide 1 receptor (Homo sapiens) (UniProt P43220)
# Sequence (P43220 whole entry, looked up): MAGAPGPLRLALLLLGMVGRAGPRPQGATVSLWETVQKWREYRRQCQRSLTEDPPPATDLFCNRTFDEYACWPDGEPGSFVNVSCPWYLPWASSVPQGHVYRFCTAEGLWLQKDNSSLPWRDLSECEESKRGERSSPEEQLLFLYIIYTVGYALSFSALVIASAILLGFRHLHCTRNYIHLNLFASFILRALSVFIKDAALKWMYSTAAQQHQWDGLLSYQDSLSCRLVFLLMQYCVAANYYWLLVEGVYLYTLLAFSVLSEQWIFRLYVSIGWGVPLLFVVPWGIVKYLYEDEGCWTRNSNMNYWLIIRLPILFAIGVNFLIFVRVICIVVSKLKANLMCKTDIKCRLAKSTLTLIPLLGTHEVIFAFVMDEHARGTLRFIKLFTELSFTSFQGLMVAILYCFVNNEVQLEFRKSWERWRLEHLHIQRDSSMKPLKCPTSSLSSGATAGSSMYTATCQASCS
# Assay: qHTS of GLP-1 Receptor Inverse Agonists (Inhibition Mode); also: nearly all actives have a fitted effect of over 55% in size
# Settings: HEK293 GLP-1R CRE-luciferase, luminescence, 24 h, GLP-1R form is constitutively active; series mostly up to 38.3 µM; activity change, negative = inhibition: at the top concentration
# Outline: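 Using stably transfected HEK293 (constitutively active GLP-1R, cAMP-luciferase reporter), compounds were incubated 24 hr and luciferase measured by luminescence.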
# % is scaled to controls: 0 for no effect and ±100 for the full control effect; potency is read from the fitted curve at half-maximal effect.
SMILES,"activity change, negative = inhibition",Potency
N#Cc1ccc(C(C(=O)NCc2ccccc2)n2c(=O)c(-c3ccco3)nc3ccccc32)cc1 (stereo unspecified),-11.9% (inactive),
CCN1CCN(c2ncc3c(n2)CC(c2ccccc2O)CC3=O)CC1 (stereo unspecified),,10 µM (active)
Cc1ccccc1S(=O)(=O)NC(=O)C1(C)CCN1C(=O)C1(c2ccccc2)CCCC1 (stereo unspecified),-25.9% (inactive),
Cc1ccc(S(=O)(=O)N[C@H](CO)C(C)C)cc1,16.6% (inactive),
Cc1ccccc1Cn1c(C)c(C(=O)NCc2cccc(C(F)(F)F)c2)sc1=O,-0.425% (inactive),
CC1(C(=O)NS(=O)(=O)c2cccc(OC(F)F)c2)CCN1C(=O)COc1ccc(Cl)cc1 (stereo unspecified),-17.8% (inactive),
CCCC(=O)N1CCC1(C)C(=O)NCc1ccc(C(C)C)cc1 (stereo unspecified),17.7% (inactive),
COc1ccccc1OCC(O)CN1CCOCC1 (stereo unspecified),4.18% (inactive),
CC(C)c1cc(C(=O)N(C)C2CCCN(Cc3ccccc3F)C2)n(C)n1 (stereo unspecified),-8.11% (inactive),
CC1=C(C(=O)N2CCOCC2)CC(CC(=O)NCC2CCCCC2)C(=O)N1Cc1ccc(F)cc1 (stereo unspecified),3.52% (inactive),
O=C(CSc1ncn[nH]1)Nc1nc2c(F)c(F)c(F)cc2s1,24.9% (inactive),
CN1CCN(c2ccncc2S(=O)(=O)N2CCCC2)CC1,14% (inactive),
CC(=O)NN=C(C)c1ccc(NC(=O)C2CC2)cc1,-13.4% (inactive),
Cc1nc(C(F)(F)F)ccc1C(=O)N1CCC1(C)C(=O)NS(=O)(=O)c1ccccc1 (stereo unspecified),12.5% (inactive),
CCOc1ccc(CCNC(=O)COC(=O)c2ccc(C)c(S(=O)(=O)N3CCOCC3)c2)cc1OCC,3.97% (inactive),
C[C@H]1CN([C@@H](C)CO)C(=O)CCCn2nncc2CO[C@@H]1CN(C)Cc1ccc(Oc2ccccc2)cc1,-3.26% (inactive),
CCc1noc(C)c1C(=O)OCC(=O)c1ccc(NC(=O)CC(C)C)cc1,-18.9% (inactive),
COc1ccc(CNC(=O)[C@H](Cc2c[nH]c3ccccc23)NC(C)=O)cc1OC,11% (inactive),
CCN(CC)CCNC(=O)Cn1cnc2sc(C)c(S(=O)(=O)N3CCOCC3)c2c1=O,-21.3% (inactive),
CN1CCn2cnc(C(=O)NCC(=O)OC(C)(C)C)c2C1=O,15.6% (inactive),
N#CCSc1ccccc1NC(=O)CN1C(=O)NC(CCc2ccccc2)C1=O (stereo unspecified),4.84% (inactive),
Cc1cc2c3ccccc3[nH]c(=O)n2n1,23.2% (inactive),
O=C(Nc1ccc(Cl)cn1)c1ccc2c(c1)OCCO2,,7.08 µM (active)
CCOc1ccccc1/C=N/Nc1nc2ccccc2o1,4.76% (inactive),

SMILES,"activity change, negative = inhibition",Potency
Cc1ccc(-n2ncc3c2ncn2nc(-c4ccco4)nc32)c(C)c1,7.56% (inactive),
Cc1nc(C(F)(F)F)ccc1C(=O)N1CCC1(C)C(=O)NS(=O)(=O)c1ccc(F)cc1F (stereo unspecified),4.33% (inactive),
CN(Cc1ccccc1F)c1cc2c(c3c1ccn3C)C1CCC2O1 (stereo unspecified),-30.3% (inactive),
Cc1noc(C)c1C(=O)N1CCC1(C)C(=O)NS(=O)(=O)c1ccc(C#N)cc1 (stereo unspecified),15.3% (inactive),
COc1ccc(-c2nn(-c3ccccc3)cc2/C=C\C(=O)Nc2ccc(C(=O)O)cc2)cc1,-27.4% (inactive),
CCCCNC(=O)C[C@@H]1C[C@@]2(C(=O)OC)CC(C)(C)CC=C2N(Cc2ccco2)C1=O,-13.8% (inactive),
O=C1OCCN1C(=O)[C@H]1[C@H](c2ccc(Cl)cc2)C(c2cccc(Cl)c2)=NN1c1ccc(Br)cc1,,7.94 µM (active)
CC1(C)NC(=O)N(CC(=O)Nc2ccc(-c3ccccc3)cc2)C1=O,0.129% (inactive),
O=C(NCCN1CCOCC1)C1CCN(S(=O)(=O)c2ccccc2)CC1,4.84% (inactive),
CC(=O)c1cccc(-c2cnc3c(NC=O)cc(-c4ccccc4Oc4ccccc4)cn23)c1,-19.1% (inactive),
Cc1ccc(F)cc1NC(=O)CSCc1c(C)noc1C,-3.47% (inactive),
O=C1[C@H]2[C@@H](c3ccc(C(F)(F)F)cc3)N[C@]3(CCCN(Cc4ccc(Br)cc4)C3=O)[C@H]2C(=O)N1Cc1ccccc1,,2.82 µM (active)
COc1ccc(C(C(=O)Nc2c(C)cccc2C)N2CCN(c3ccc(C)cc3)CC2)cc1 (stereo unspecified),3.35% (inactive),
Cc1cccnc1NC(=O)c1cccc(S(=O)(=O)N2CCN(c3ccc(F)cc3)CC2)c1,-19.3% (inactive),
CCOc1ccc(OCC)c(NC(=O)CN(C)S(=O)(=O)c2cccc3nsnc23)c1,,6.31 µM (active)
COc1ccc(CNC(=O)COC(=O)c2c(C)nn(-c3ccccc3)c2C)cc1OC,-0.123% (inactive),
CCc1nc2ccc(C(=O)NCCNC(C)=O)cn2c1N(CC)Cc1cccc(Br)c1,25.7% (inactive),
CCc1ccccc1NC(=O)c1cnn(-c2ccc(F)cc2)c1C1CCNCC1,-22.5% (inactive),
Oc1c(CN2CCN(c3ccc(F)cc3)CC2)cc(Cl)c2cccnc12,,2.51 µM (active)
O=C(NCCSCc1ccccc1)c1ccc(Cl)c(S(=O)(=O)N2CCOCC2)c1,,11.2 µM (active)
O=C(/C=C/c1ccc(F)cc1)Nc1cccc(S(=O)(=O)Nc2cccc(C(F)(F)F)c2)c1,-16.8% (inactive),
CCCCN1C(=O)C(CC(=O)NCc2cccs2)CC(C(=O)N2CCOCC2)=C1C (stereo unspecified),10.4% (inactive),
Cc1ccc(-n2cc3ccc([N+](=O)[O-])cc3n2)cc1,-54% (inactive),
O=C(COc1ccc(S(=O)(=O)Nc2cccc(C(F)(F)F)c2)cc1)N1CCOCC1,-19.7% (inactive),

SMILES,"activity change, negative = inhibition",Potency
CC1=C(C(=O)N2CCOCC2)CC(CC(=O)NCCCN(C)C)C(=O)N1Cc1ccc(C(C)(C)C)cc1 (stereo unspecified),23% (inactive),
CC(C)Nc1ncnc2c1ncn2[C@H]1CN(Cc2ccncc2)C[C@@H](CO)O1,29.6% (inactive),
CC1(Oc2cccc(F)c2)CCN(Cc2ccccc2OC(F)F)C1 (stereo unspecified),-4.31% (inactive),
CN1OC[C@@H]2CN(C(=O)c3ccc(-c4ccccc4)cc3)[C@H](c3ccc(-c4cccc(F)c4)cc3)C[C@@H]21,-7.58% (inactive),
COc1ccc(C2CC(c3cccc(OC)c3)=NN2c2ccc(S(N)(=O)=O)cc2)cc1 (stereo unspecified),27.5% (inactive),
CCOc1cc(/C=N/NC(=O)c2c(C)nc3ccc(Cl)cn23)ccc1O,1.83% (inactive),
Cc1cc(Cl)ccc1OCC(=O)N(Cc1ccc(N(C)C)cc1)C1CCS(=O)(=O)C1 (stereo unspecified),-15.3% (inactive),
Cc1ccc(OCC(=O)Nc2ccc(N3CCN(C(=O)c4ccco4)CC3)cc2)c(C)c1,,7.94 µM (active)
Fc1ccccc1COc1cccc2cccnc12,-24% (inactive),
CCCCn1nnnc1C(c1ccccc1)N1CCN(c2ccccc2OC)CC1 (stereo unspecified),-26.8% (inactive),
COc1ccc2c(c1)C=CC1(O2)N(CCO)c2ccccc2C1(C)C (stereo unspecified),,2.51 µM (active)
O=C1c2ccccc2C(=O)N1Cc1cc(-c2ccccc2Cl)no1,,inactive
COc1cccc(Nc2nc3ccccc3c3nncn23)c1,10.2% (inactive),
N#CCCC(C#N)(c1cccnc1)N1CCOCC1 (stereo unspecified),-2.69% (inactive),
CCOC(=O)C1CCc2nc3ccccc3c(=O)n21 (stereo unspecified),1.08% (inactive),
O=C1OC(Oc2ccc(Br)cc2)(c2ccccc2)c2ccccc21 (stereo unspecified),,10 µM (active)
CCc1ccc(Nc2ncc3c(n2)CC(c2ccco2)CC3=O)cc1 (stereo unspecified),16% (inactive),
CC1CCN(Cc2nc(-c3ccc(Cl)cc3)no2)CC1,-29.5% (inactive),
CCN1CC(CN(C)Cc2nc(-c3ccc(Cl)cc3)no2)CC1=O (stereo unspecified),-4.38% (inactive),
CCC(=O)N1Cc2cc(C(=O)NCc3cccc(F)c3)nc(-c3cccc(C4=CCCC4)c3)c2[C@H]1CCO,16% (inactive),
CC(=O)Nc1cccc(-c2csc(Nc3cccc(C)n3)n2)c1,83.8% (inactive),
CC(C)N(C(=O)[C@H]1C[C@H](CC(=O)NC(C)(C)C)C(=O)N2CCc3c([nH]c4ccc(Cl)cc34)[C@]12C)C(C)C,,11.2 µM (active)
CCc1nc2c(OCCOc3ccccc3)cccn2c1N(C)C(=O)c1ccc(OC)cc1,10.8% (inactive),
Cc1ccc(NC(=O)CCNS(=O)(=O)c2ccc3c(c2)oc(=O)n3C)cc1C,-9.48% (inactive),

SMILES,"activity change, negative = inhibition",Potency
CC(C)CC1C(=O)N(Cc2cn(Cc3ccco3)nn2)CCS(=O)(=O)N1Cc1ccc(-c2ccc(Cl)c(Cl)c2)cc1 (stereo unspecified),,10 µM (active)
CCCCNC(=O)N(O)C1N(/N=C/c2ccccc2O)C(=S)SC1(C)C (stereo unspecified),,11.2 µM (active)
COc1c(C)cc(C(O)c2ncc(-c3cccc(C(F)(F)F)c3)[nH]2)cc1C (stereo unspecified),,12.6 µM (active)
CN(C)CCCN(C(=O)c1ccc(S(=O)(=O)N2CCCCCC2)cc1)c1nc2cc3c(cc2s1)OCCO3,,11.2 µM (active)
O=C(NCc1ccncc1)NC12CC3CC(CC(C3)C1)C2,-8.91% (inactive),
C[C@H]1CN(c2ccc(Br)cc2)C(=O)[C@@H]1CC(=O)Nc1ccc(Br)cc1,-6.77% (inactive),
COc1ccccc1-n1c(SCC(=O)Nc2ccc(Cl)cc2)nc(O)c(Cc2ccccc2)c1=O,-20.6% (inactive),
O=C(OCCOc1ccccc1Cl)c1cc(S(=O)(=O)N2CCCCC2)ccc1N1CCOCC1,,4.47 µM (active)
C[C@H](CO)N1C[C@H](C)[C@@H](CN(C)S(=O)(=O)c2ccc(F)cc2)OCc2cnnn2CCCC1=O,-1.3% (inactive),
COc1ccc(Cl)cc1NC(=O)CSc1nc2ccccc2c2nc(-c3ccccc3)nn12,9.31% (inactive),
Cc1c(C(=O)NCc2ccc(C#N)cc2)sc(=O)n1Cc1ccc(C(=O)N(C)C)cc1,10.9% (inactive),
CCCc1c(C(=O)O)cnn1-c1ccc(Cl)cc1,6.36% (inactive),
Cc1cc(C(C)(C)C)oc1C(=O)N(CC(=O)NC1CCCC1)Cc1ccc(Cl)cc1,,7.08 µM (active)
COc1cccc(NC(=O)N(Cc2cn(C)c3ccccc23)C2CCCCCC2)c1,,10 µM (active)
CC1(Oc2ccc(Cl)cc2)CCN(Cc2csc3ccccc23)C1 (stereo unspecified),-17.5% (inactive),
CC1Cc2[nH][nH]c(=O)c2C(C2CC2)O1 (stereo unspecified),5.46% (inactive),
Cc1ccc(-c2cn3cc(C)ccc3n2)cc1,-14.4% [at 0.307 µM] (inactive),
COCCCn1cc(CN2CC(N(C)C)CS2(=O)=O)nn1 (stereo unspecified),18.2% (inactive),
COc1ccccc1C(=O)NC(=S)NC12CC3CC(CC(C3)C1)C2,-32.2% (inactive),
COc1cccc(N(CC(=O)N2CCc3ccccc3C2)S(C)(=O)=O)c1,0% (inactive),
O=C(NCCCN1CCN(c2cccc(Cl)c2)CC1)c1nnc(Cc2ccc(F)cc2Cl)o1,,12.6 µM (active)
Cc1nc2nc3c(cn2n1)C(=O)CC(c1ccccc1)C3 (stereo unspecified),-0.051% (inactive),
Cc1cc(Nc2ccc(C)c(C)c2)n2ncnc2n1,11.7% (inactive),
O=C(Nc1ccc(Cl)cc1)C1Cc2c(-c3ccc4c(c3)OCO4)ccnc2O1 (stereo unspecified),,11.2 µM (active)
